The values below come from PubChem BioAssay (NCI).

“And” between values parts separate entries of the source, which are not always exact repeats. Identical values can stand only once. About 83,000 compounds went through this panel and 20% of them were active in at least one assay; those are over-represented in the sample as a whole.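 Single-concentration screen, 48 h exposure, 96-well plates. Endpoint: percent growth. Below 10 = active.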 The source made the active and inactive calls.

The test system of this assay is MDA-MB-468 breast. As to the kind of experiment: NCI-60 one-dose screen, 48 h (100 = growth as untreated, 0 = no growth, -100 = all killed). As to conditions: 10 µM unless noted.
As for `CCN1C(=O)N(CC)C2Nn3c(s/c(=C4\C(=O)N(C(C)C)c5ccccc54)c3=O)=NC21` (stereo not given), the growth was 9.33% (active).

`COc1ccc(SC2c3cc(OC)c(OC)cc3Oc3nc(N)c(C#N)c(N)c32)cc1` (stereo not given): the growth was -40.7% (active).

In the case of `Cc1nc(N2CCOCC2)sc1S(N)(=O)=O`, the growth is 97% (inactive).

For `O=C1C=CC(=O)N1CCCCCCCCCCN1C(=O)C=CC1=O`, the growth was 70.9% (inactive).

For the compound `C=CCCCCOc1ccccc1-c1cnc(OCCCCC=C)n1C`, the growth was 25.5% (inactive).

With `COc1ccc(C2=NN(C(=O)c3ccc(S(C)(=O)=O)cc3)C(c3ccc(OC)c(OC)c3)C2)c(OC)c1` (stereo not given), the growth was 87% (inactive).

Regarding `CCCCCCCCc1cc[n+](CC(=O)c2ccc(Br)cc2)cc1`, the growth is -87% (active).

Regarding `CCOC(=O)CN(c1sc(C)c(C)c1C(=O)OCC)S(=O)(=O)c1ccc(C)cc1`, the growth is 89.6% (inactive).

On to `CC(O)CN(CC(C)O)c1ccc2c(c1)Cc1cc([N+](=O)[O-])ccc1-2` (stereo not given), for which the growth was 100% (inactive).

`COc1ccc(C2=NN(C(C)=O)C(c3c(C)nn(-c4ccccc4)c3N3CCOCC3)C2)cc1` (stereo not given): the growth was 92.6% (inactive).

As for `COc1cccc(OC)c1OC(=O)c1ccccc1`, the growth is 105% (inactive).

With `O=C1CCCN1C1CCN(Cc2cc3ccccc3[nH]c2=O)c2ccccc21` (stereo not given), the growth was 83.5% (inactive).

As to `CC(=O)c1cc(C(=O)c2ccc(Br)cc2)n2cc(C)cc(C)c12`, the growth was 89.3% (inactive).

Regarding `O=C1Nc2ccccc2C1(c1c[nH]c2ccccc12)c1c[nH]c2ccccc12`, the growth was -23.3% (active).

For the compound `O=C(Nc1cccc(-n2ccc3c(NC(=O)c4ccccc4)nccc32)c1)c1ccc(Cl)c(Cl)c1`, the growth was -94.1% (active).

Regarding `O=C(c1ccc(Cl)cc1)C1C(c2ccccc2)C1[N+](=O)[O-]` (stereo not given), the growth is 111% (inactive).

In the case of `CCN1C(=O)N(CC)C2Nn3c(s/c(=C\c4ccc(Cl)cc4Cl)c3=O)=NC21` (stereo not given), the growth was 32.1% (inactive).

On to `N#Cc1c(-c2cccs2)cc(-c2cnccn2)nc1SCC(=O)N/N=C/c1ccc(Cl)cc1`, for which the growth is 108% (inactive).

On to `COC(=O)C1=COC(C)C2C[n+]3ccc4c([nH]c5ccccc54)c3CC12` (stereo not given), for which the growth is 94.2% (inactive) and 85.8% (inactive).

With `O=C(O)c1ccc(N=CC(=O)c2ccc(-c3ccccc3)cc2)cc1`, the growth is 83.5% (inactive).

For `c1ccc(-c2cc3cc4ccccc4cn3c2)cc1`, the growth is 79.8% (inactive).

On to `CC(C)(CCc1ccccn1)C(=O)CCCc1ccccn1`, for which the growth is 107% (inactive).

For the compound `O=C1CC[C@@H](C(=O)N[C@H]2CSSC[C@@H](C(=O)N/C=C/c3ccc(O)cc3)NC(=O)[C@H](Cc3ccccc3)NC(=O)[C@@H]3CCCN3C(=O)[C@@H]3CCCN3C2=O)N1`, the growth is 89.5% (inactive).

As to `CN1CCCN(C(c2ccccc2)c2ccc(Cl)cc2)CC1` (stereo not given), the growth was 83.1% (inactive).

On to `O=C(N/N=C/c1ccc2c(c1)OCO2)c1cnn2c1NC(c1ccccc1)C2` (stereo not given), for which the growth was 22.4% (inactive).

With `CN(C)CCOc1cccc(NC2=C(Cl)C(=O)C(Nc3cccc(OCCN(C)C)c3)=C(Cl)C2=O)c1`, the growth was -47.1% (active).

As for `CC(C)CSc1nc(NN)c(C#N)c(-c2ccccc2)n1`, the growth is 98.2% (inactive).

For the compound `O=C(Nc1cccc(Cl)c1)Oc1c(Cl)c(Cl)c(Cl)c(Cl)c1Cl`, the growth is 110% (inactive).

Turning to `COc1ccc(-c2nnc(-c3c(-c4ccccc4)nc4ncccn34)o2)cc1OC`, the growth is 99.1% (inactive).

Turning to `COc1cc(NCCC2CCCCN2)c2ncccc2c1OC` (stereo not given), the growth is 73.8% (inactive).

On to `NC(=S)N1N=C(c2ccccc2)CC1c1cn(-c2ccccc2)nc1-c1ccc(OCc2ccccc2)cc1` (stereo not given), for which the growth is 102% (inactive).

In the case of `CCNc1nc(N2CC(=O)Nc3cc(OC)ccc32)c2ccccc2n1`, the growth was 1.34% (active).

As to `CCN1CCN(C(=O)[C@]23CC[C@@H](C)[C@H](C)[C@@H]2C2=CC[C@@H]4[C@@]5(C)C/C(=C/c6ccncc6)C(=O)C(C)(C)[C@@H]5CC[C@@]4(C)[C@]2(C)CC3)CC1`, the growth was -1.64% (active).

For the compound `CCOC(=O)c1c(NC(=O)C2CCCCC2C(=O)O)sc2c1CCCC2` (stereo not given), the growth was 103% (inactive).

`Cc1nn(-c2ccc(Br)cc2)c2nc3c(nc12)C(=O)C(=O)c1ccccc1-3`: the growth was 95.1% (inactive).

As for `Nc1nc(Nc2cccc(F)c2)nc2ccccc12`, the growth is 8.81% (active).

In the case of `Cn1c(=O)c2nc3c(=O)n(C)c(=O)n(C)c3nc2n(C)c1=O`, the growth was 92.1% (inactive).

With `CCCCCCCCCCCCCC1=NC(C)(C)CN1C(C)C`, the growth was -61.4% (active).

Turning to `COc1ccc(/C=N/NC(=O)CSc2nc(-c3cnccn3)cc(-c3cccs3)c2C#N)cc1OC`, the growth is 65.3% (inactive).

Regarding `O=C(Nc1nc(-c2ccccc2Cl)cs1)c1cc(-c2ccccc2)nc2ccc(Cl)cc12`, the growth was 90.9% (inactive).
